Among the data in PubChem BioAssay (NCI) are growth values, retold here.

Each structure is given as a SMILES string. This is part of a sample that, as a whole, favours compounds with a hit. Of some 83,000 tested, about 20% had one in any assay.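 Single-concentration screen, 48 h exposure, 96-well plates. Endpoint: percent growth. Below 10 = active.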 Active and inactive are the calls of the source.

For this test, the system named is SK-OV-3 ovarian. Kind of test: NCI-60 one-dose screen, 48 h (100 = growth as untreated, 0 = no growth, -100 = all killed). The following applies: 10 µM unless noted.
With `CC(C)(CO)N(CCO)CCO`, the growth is 109% (inactive).

Take `CCCCCCCCn1ccc2cc(NC(=O)Cn3cc(CN4CCCCCC4)nn3)ccc21`: the growth was 97.6% (inactive).

With `COc1cc2cc(Oc3ccc(NC(=O)Nc4ccccc4)cc3)c(C)nc2cc1OCCN1CCCCC1`, the growth was 110% (inactive).

`CN1CCN(CCCOC(=O)c2c3c(n4ccccc24)C(=O)c2ncccc2C3=O)CC1`: the growth is -46.4% (active).

Turning to `Cc1ccc2[nH]c(-c3ccc(S(C)(=O)=O)cc3)c(/C=N/N=C(N)N)c2c1`, the growth was 57.7% (inactive).

Regarding `COc1ccc(C/C(C)=C(\c2ccc(O)cc2)c2ccc(OCCN3CCCC3)cc2)cc1`, the growth is 100% (inactive).

Regarding `CC1(C)C2CC=C(/C=N/NC(=O)C3CCC(=O)N3)C1C2` (stereo not given), the growth is 106% (inactive).

For the molecule `COc1ccc2cc(-c3ccc(-c4ccc(C(=N)N)s4)s3)ccc2c1`, the growth was 97.2% (inactive).

For the molecule `Cc1nc2sc(C(=O)Nc3ccccc3)c(N)c2cc1C(=O)/C=C/c1ccccc1`, the growth was 35.4% (inactive).

On to `O=C1/C(=C/c2ccc(C(F)(F)F)cc2)COc2ccc(O)cc21`, for which the growth is 116% (inactive).

Consider `Cc1[nH]c(C(=O)Nc2ccc(C(N)=O)cc2NC(C)C)c(Cl)c1Cl`, for which the growth was 113% (inactive).

As for `Oc1c(CN2CCCC2)cc(COCc2ccccc2)c2cccnc12`, the growth was -4.92% (active).

As for `CCCCCCCC/C=C\CCCCCCCCOc1ccccc1CC(=O)NCC[N+]1(C)CCCCC1`, the growth was 85.2% (inactive).

As for `O=C1Nc2ccc(F)cc2/C1=C\c1nc(-c2ccccc2F)n2ccccc12`, the growth is 101% (inactive).

Consider `CN(C)Cc1ccc(C(=O)Nc2ccc3ncnc(Nc4ccc(Oc5cccc(F)c5)c(Cl)c4)c3c2)cc1`, for which the growth was 19% (inactive).

As for `CCNC(=O)Oc1ccc(/C(=C(/C)Cc2ccc(OC)cc2)c2ccc(OCCN3CCCC3)cc2)cc1`, the growth was 88% (inactive).

With `Cc1cscc(C)c1=S`, the growth is 98.9% (inactive).

With `CC(=O)N/C(=C1/OC(C(O)C(O)C(O)CO)CN1C)[P+](c1ccccc1)(c1ccccc1)c1ccccc1` (stereo not given), the growth is 93.8% (inactive).

For `COC(=O)c1c2c(n3ccc(C)cc13)C(=O)c1ccccc1C2=O`, the growth is 103% (inactive).

On to `COc1cc2nc(Nc3cccc(F)c3)nc(Nc3cc(C)[nH]n3)c2cc1OC`, for which the growth is -90% [20 µM] (active).

In the case of `CC1=CCC[C@@H]2C1(C)CC[C@H](C)[C@@]2(C)CC1=CC(=O)C(SC(C)(C)C)=CC1=O` (stereo not given in full), the growth was 106% (inactive).

For the molecule `O=C(/C=C/c1cccc(Cl)c1)c1cccc(OCCCCOc2cccc(C(=O)/C=C/c3cccc(Cl)c3)c2)c1`, the growth is 113% (inactive).

As to `CCCNc1nc2ccccc2c2c(=O)c3cccc(Cl)c3sc12`, the growth was 88.4% (inactive).

In the case of `COc1cccc(Nc2ccnc3[nH]c4ccc([N+](=O)[O-])cc4c23)c1`, the growth is 47.5% (inactive).

Turning to `CCOC(=O)CSc1nc2sc3c(c2c(=O)n1-c1ccc([N+](=O)[O-])cc1)CCCCC3`, the growth is 68.3% (inactive).

`COc1cccc2c(N=NC(=O)c3ccc(S(N)(=O)=O)cc3)c(O)[nH]c12`: the growth was 107% (inactive).

Regarding `Clc1nccc2c(-c3csc(-c4c[nH]c5ccccc45)n3)c[nH]c12`, the growth was 58.8% (inactive).

On to `COc1cc(/C=N/Nc2ccccc2F)cc(OC)c1OC`, for which the growth was 111% (inactive).

Take `COc1ccc2c(c1)c(-c1nc(-c3cn(C)c4ncccc34)cs1)cn2CCO`: the growth was 89.8% (inactive).

Regarding `CS(=O)(=O)Cc1cnc(C2OCCO2)s1`, the growth was 139% (inactive).

With `COc1ccc(Nc2ncc(C(N)=O)c(NCCCNC(=O)C3CCC3)n2)cc1`, the growth is 36.6% (inactive).

Take `N#C/C(=C\c1ccc(-c2ccc(Cl)cc2)o1)c1ccc(Cl)cc1`: the growth is 75.5% (inactive).

Consider `COc1cc(C(=O)/C=C/c2c(-c3cccs3)nc3ccccn23)cc(OC)c1OC`, for which the growth is 3.6% (active).

`Fc1ccc(CNc2c3ccccc3nc3ccccc23)cc1`: the growth was 39.9% (inactive).

Turning to `COc1cc(Nc2c3ccc(Cl)cc3nc3ccc(OC)cc23)c2ncccc2c1`, the growth was 52.5% (inactive).

Take `COc1cc(C2Cc3ncccc3-c3[nH]c(=O)c4cccnc4c32)cc(OC)c1OC` (stereo not given): the growth was 15.3% (inactive).

`CCc1ccc(CCC(=O)Nc2ncc(Cc3ccc(Cl)cc3)s2)o1`: the growth was 37.4% (inactive).

Consider `N#Cc1c(-c2ccccc2)nc2c(c(-c3ccccc3)nn2-c2ccccc2)c1-c1ccc(N2CCOCC2)cc1`, for which the growth is 108% (inactive).

`COc1ccc(NC(=O)c2ccc(C(=O)Nc3ccc(OC)cc3OC)cc2)c(OC)c1`: the growth was 43.8% (inactive).

For `CCN=C1C=CC(=C(c2ccc(N(C)C)cc2)c2ccc(N(C)C)cc2)c2ccccc21`, the growth is -35.2% (active).
